# Source: PubChem
# Mtb UGM inh = blocks M. tuberculosis UGM enzyme; P9WIQ1; purified UGM, fluorescence polarization probe displacement; inhibition, % at 10 µM; 320,000 compounds, 0.06% hits; in the data active = inhibition above about 10%, passing the limit was not always enough
# RecA splice inh = Mtb RecA intein splicing inhibition | cell-free RecA intein splicing, fluorescence | inhibition, % (test concentration not listed) | 290,000 compounds, 0.75% hits | AID 2221; in the data active = inhibition above about 30%;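 note: 0% = vehicle wells and 100% = reference inhibitor control wells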
# Mtb FBA inh = inhibitors of M. tuberculosis fructose-bisphosphate aldolase; purified M. tuberculosis FBA, fluorescence read-out; P9WQA3; 360,000 compounds, 2.3% hits; inhibition, % at 1 µM;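 note: 0% = vehicle and 100% = reference inhibitor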
# Target sequence (P9WQA3 whole entry, looked up): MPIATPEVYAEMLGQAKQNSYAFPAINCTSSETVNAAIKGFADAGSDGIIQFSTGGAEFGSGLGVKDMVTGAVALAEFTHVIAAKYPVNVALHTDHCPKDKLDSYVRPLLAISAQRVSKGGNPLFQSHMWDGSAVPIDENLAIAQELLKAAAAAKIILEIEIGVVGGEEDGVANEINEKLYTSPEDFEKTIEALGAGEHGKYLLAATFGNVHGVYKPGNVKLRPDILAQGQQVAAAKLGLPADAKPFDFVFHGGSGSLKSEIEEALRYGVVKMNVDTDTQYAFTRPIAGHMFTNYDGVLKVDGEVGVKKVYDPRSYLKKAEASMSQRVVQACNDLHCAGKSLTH
# GDH-TPI counter-1 = counter-screen for M. tuberculosis FBA inhibitors: GDH-TPI coupled enzymes; 360,000 compounds, 1.2% hits; GDH-TPI coupled enzyme counterscreen, NADH absorbance; inhibition, % at 4.8 µM; AID 588335; in the data active = inhibition above about 30%;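 note: 0% = DMSO wells and 100% = wells lacking the enzyme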
# Rv3671c protease = inhibitors of M. tuberculosis serine protease Rv3671c; P9WHR9; inhibition, % at 5.96 µM; 320,000 compounds, 0.048% hits; AID 2606; in the data active = inhibition above about 38%;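 note: extracellular domain of Rv3671c used as enzyme; 0% = enzyme with DMSO and 100% = no enzyme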
# Mtb bLac sens = beta-lactam sensitization of Mtb H37Rv; M. tuberculosis H37Rv growth with meropenem, percent inhibition; inhibition, % at 25 µM; 330,000 compounds, 0.27% hits; AID 434955; call rule not given here;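 note: growth measured after seven days incubation then overnight dye step; 0% = bacteria only wells and 100% = bacteria with antibiotic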
# Mtb FBA confirm = confirmation of M. tuberculosis fructose-bisphosphate aldolase inhibitors | 5,600 compounds, 78% hits | AID 651616 | shares compounds with Mtb FBA inh | inhibition, % at 1 µM | purified M. tuberculosis FBA, fluorescence read-out;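 note: 0% = vehicle wells and 100% = reference inhibitor wells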
# GDH-TPI counter-2 = counter-screen for M. tuberculosis FBA inhibitors: GDH-TPI coupled enzyme inhibition | shares compounds with Mtb FBA inh | GDH-TPI coupled enzyme counterscreen, fluorescence | inhibition, % at 1 µM | 5,600 compounds, 81% hits | AID 652141; in the data active = inhibition above about 10%
# * marks the source's active call; other numbers are inactive results; nt = no result given; + = active, no number; ! = not confirmed by another sample. Only some compounds are listed: those with a hit (about 4% of all), similar ones and a draw of the others. Cut-off read from the data, not from the text of the source, unless noted: active = inhibition above about 27%; inactive = the rest.
SMILES,Mtb UGM inh,RecA splice inh,Mtb FBA inh,GDH-TPI counter-1,Rv3671c protease,Mtb bLac sens,Mtb FBA confirm,GDH-TPI counter-2
COC(=O)c1c(C)[nH]c(C(=O)COc2ccc3ccc(=O)oc3c2)c1C,1,nt,6,15,-13,2,nt,nt
CN(C)/C=N/c1nc2nccc(-c3ccc(F)cc3)n2n1,0,0,88*,1,3,-10,62*,56*
Cc1ccc2nc(NCCO)nc(-c3ccccc3)c2c1,-1,-196,37*,0,3,2,73*,48*
CCCCNC(=O)c1cn(CC)c2cc(N3CCN(C)CC3)c(F)cc2c1=O,-4,nt,22,9,-6,-1,nt,nt
COC(=O)c1ccccc1NC(=O)/C=C/C(=O)O,1,0,7,5,8,1,nt,nt
COc1cc2c(cc1CN1CCN(C(=O)c3cc(OC)c(OC)c(OC)c3)CC1)OCO2,0,0,4,-3,2,-3,nt,nt
COc1cc2cc(CCCOC(=O)c3ccc4c(c3)OCO4)oc(=O)c2cc1OC,0,nt,3,13,-10,-4,nt,nt
CCN1CCN(C(=O)c2cn(CCOC)c(=O)c3c2c2ccccc2n3C)CC1,-3,1,48*,20,9,-5,171*,129*
CCOc1ccccc1NC(=O)C1CCN(C(=O)c2cccs2)CC1,-1,2,7,1,1,2,nt,nt
COc1ccc(CCNC(=O)c2nnn(CC(=O)Nc3cccc(F)c3)c2N)cc1OC,1,3,-3,1,2,-1,nt,nt
Cc1cccc(NC(=O)NNC(=O)c2ccc3ccccc3c2O)c1,1,-3,29*,6,nt,7,81*,59*
COC(=O)c1ccc(-c2ccc(/C=N/NC(=O)CC3(C)OCCCO3)o2)cc1,-1,-4,34*,23,3,10,+,177*
O=C(CSc1nncn1-c1ccccc1)N1CCCC1,-6,1,1,-2,5,-1,nt,nt
CCCCOC(=O)C(C)Sc1n[nH]c(=O)[nH]c1=O (configuration not stated),-2,5,-1,-1,0,-3,nt,nt
O=C1c2c(O)cccc2C(C2OC(CO)[C@@H](O)[C@H](O)[C@H]2O)c2cc(CO)cc(O)c21 (some centres not stated),0,nt,-5,20,4,7,nt,nt
O=C(NCCCO)c1ccc2[nH]c3ccccc3c2c1,0,-2,36*,2,5,-2,125*,91*
Cc1cccc(CN2CCN(C3CN(CCc4ccccc4)S(=O)(=O)C3)CC2)c1 (configuration not stated),nt,nt,2,nt,nt,nt,nt,nt
Cc1ccc(NC(=O)C2CCN(S(=O)(=O)c3ccc(C(C)(C)C)cc3)CC2)cc1S(=O)(=O)N1CCOCC1,nt,nt,-1,5,nt,nt,nt,nt
COc1ccc(S(=O)(=O)Nc2ccc(OCC(=O)O)cc2)c2ccccc12,7,5,0,-10,-3,3,nt,nt
CCOC(=O)c1ccc(NC(=O)Nc2ccc3c(c2)OCCO3)cc1,2,2,0,-2,8,14,nt,nt
COc1ccc(-c2sc(C(=O)c3ccc(Cl)cc3Cl)cc2CC(=O)O)cc1,5,-39,45*,16,-13,-4,73*,55*
COc1ccc(C2C(C#N)=C(SC)NC3=C2C(=O)CC(C)(C)C3)cc1 (configuration not stated),-2,-4,-1,1,-3,-9,nt,nt
Cc1ccc(CCNC(=O)Cn2ccc3cc(S(=O)(=O)N4CCCC4)ccc32)cc1,2,-4,84*,-8,-4,7,44*,27*
CCCCc1cc(=O)oc2cc(OC(C)C(=O)NCC3CCC(C(=O)O)CC3)c(Cl)cc12 (configuration not stated),2,11,6,8,-5,-11,nt,nt
Cn1nnnc1SCC(=O)Nc1nn(-c2ccccc2)nc1C(N)=O,2,2,28*,3,-6,-4,132*,89*
SMILES,Mtb UGM inh,RecA splice inh,Mtb FBA inh,GDH-TPI counter-1,Rv3671c protease,Mtb bLac sens,Mtb FBA confirm,GDH-TPI counter-2
Cc1ccc(-c2nc3ncccc3o2)cc1NC(=O)c1ccccc1,-2,1,0,2,6,1,nt,nt
COc1ccc(-c2c(NC(=O)c3ccco3)oc3c(C)cccc3c2=O)cc1,1,0,53*,18,6,1,2,-2
COc1ccccc1Oc1coc2c(CN3CCOCC3)c(O)ccc2c1=O,1,-9,80*,8,7,1,+,156*
Cc1cc(N2CCOCC2)nc2ccc(NC(=O)CCC(=O)N3CCC4(CC3)OCCO4)cc12,-2,-1,58*,11,3,12,+,+
CCCNC(=S)Nc1cc2oc3ccccc3c2cc1OC,1,8,4,12,-2,5,nt,nt
O=C(Nc1ncnc2c1ncn2[C@@H]1O[C@H](/C=C/C(=O)N2CCN(c3ccc(F)cc3)CC2)[C@@H](O)[C@H]1O)c1ccccc1,nt,nt,5,nt,nt,nt,nt,nt
CC1CCN(C(=O)C(C)OC(=O)CSc2ccc([N+](=O)[O-])cc2)CC1 (configuration not stated),2,nt,3,20,4,-1,nt,nt
O=C(NNC(=O)c1cc(-c2ccco2)nc2ccccc12)c1ccccc1,1,-3,50*,3,-2,-4,68*,61*
O=C(Nc1ccc(N2CCN(C(=O)c3cccs3)CC2)cc1)c1ccc(F)cc1,0,10,3,9,0,2,nt,nt
Cc1ccc2c(c1)c1c3n2CCNC3CCC1 (configuration not stated),-3,nt,81*!,-1,-3,-5,44*,37*
O=C(c1cc2c(=O)n3ccccc3nc2s1)N1CCOCC1,1,-9,79*,25,-2,-7,+,+
CCCC(=O)Nc1cc(OC)c(OC)cc1C(=O)O,1,-4,-3,-3,5,6,nt,nt
CCCCN(CC)CCNC(=O)c1cc2c(=O)[nH]c3ccc(C)cc3c2s1,0,0,36*,14,-6,0,59*,46*
O=C(COC(=O)c1cccc(Cl)c1)NC1CCS(=O)(=O)C1 (configuration not stated),nt,nt,3,7,10,-6,nt,nt
CCCn1c(CCC(=O)O)ccc1-c1ccc(OC)cc1,4,-32,30*,-1,1,6,+,+
Cc1csc(NC(=O)CSc2nccn2C)n1,-1,2,-1,2,-1,-2,nt,nt
